Bioassay records as filed in PubChem.
The sample as a whole holds a higher share of hits than the screen did.
miR-122 inh: miR-122 suppressors via Renilla sensor increase, primary screen, cell-based, Huh7 psiCHECK-miR122, Renilla luciferase, single point. 48 h. activation, % at 12.5 µM. 340,000 compounds, 0.14% hits;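 active means mean activation of 30% or more, with every replicate also reaching 30%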;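 further: 0% = median of neutral control wells and 100% = median of positive control wells; higher luciferase signal means stronger suppression of miR-122 activity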
The depositor's hits bear a star.

SMILES | miR-122 inh
C[C@H]1CN([C@@H](C)CO)C(=O)c2cc(C#CC3CC3)cnc2O[C@@H]1CN(C)C | 4
C[C@@H]1CN([C@H](C)CO)S(=O)(=O)c2ccc(C#Cc3ccc(F)cc3)cc2O[C@@H]1CN(C)S(C)(=O)=O | -22
C[C@H](CO)N1C[C@H](C)[C@@H](CN(C)C(=O)c2ccccn2)Oc2ncc(-c3cccc(F)c3)cc2C1=O | -6
CO[C@@H]1CN(C)C(=O)c2cc(NC(C)=O)ccc2OC[C@@H](C)N(C(=O)CN(C)C)C[C@@H]1C | 0
Cc1ccc(S(=O)(=O)Nc2cccc3cccnc23)c([N+](=O)[O-])c1 | -100
C[C@H]1CN([C@@H](C)CO)C(=O)c2cc(C#CCc3ccccc3)cnc2O[C@@H]1CN(C)CC1CCOCC1 | 5
C[C@@H]1CN([C@@H](C)CO)C(=O)c2cc(-c3cccc(F)c3)cnc2O[C@H]1CN(C)S(C)(=O)=O | -3
C[C@@H]1CN([C@@H](C)CO)S(=O)(=O)c2ccc(C#Cc3ccccc3)cc2O[C@H]1CN(C)C(=O)Nc1ccccc1 | 0
CC(C)CC#Cc1ccc2c(c1)O[C@H](CN(C)C(=O)c1cnccn1)[C@H](C)CN([C@@H](C)CO)S2(=O)=O | 36*
CCOc1ccc2nc(NS(=O)(=O)c3cccs3)sc2c1 | 34*
COCC#Cc1ccc2c(c1)O[C@@H](CN(C)C(=O)COC)[C@H](C)CN([C@@H](C)CO)S2(=O)=O | 0
C[C@@H]1CN([C@H](C)CO)S(=O)(=O)c2ccc(C#Cc3ccncc3)cc2O[C@@H]1CN(C)C(=O)Nc1ccc2c(c1)OCO2 | 49*
CCCCc1cc(=O)oc2cc(C)cc(OC(C)C(=O)O)c12 (stereo not drawn) | 32*
COCC#Cc1ccc2c(c1)O[C@H](CN(C)C(=O)C1CCCCC1)[C@@H](C)CN([C@H](C)CO)S2(=O)=O | -12
C[C@@H]1CN([C@H](C)CO)C(=O)c2cc(-c3cncnc3)cnc2O[C@@H]1CN(C)Cc1ccncc1 | 3
C[C@@H]1CN([C@H](C)CO)C(=O)c2cc(-c3cccc(F)c3)cnc2O[C@H]1CN(C)C(=O)C1CCOCC1 | -6
CC(=O)N(C)C[C@@H]1[C@@H](c2ccc(-c3cccc(C#N)c3)cc2)[C@H](CO)N1C(C)=O | 92*
O=C(c1cccc(F)c1)N1C[C@H]2[C@@H](c3ccccc31)[C@@H](CO)N2C(=O)c1ccc(F)cc1 | -192
CN(C[C@H]1N[C@@H](CO)[C@H]1c1ccc(-c2ccccc2)cc1)C(=O)C1CCC1 | 42*
C[C@H]1CN([C@@H](C)CO)C(=O)c2cc(-c3ccncc3)cnc2O[C@H]1CN(C)C(=O)c1ccccc1F | 9
COC(=O)c1ccc2c(c1)C(C)(C)C(/C=C/c1ccc(OC)c(OC)c1OC)=[N+]2C | 40*
COc1ccccc1S(=O)(=O)N(C)C[C@@H]1Oc2ncc(-c3ccc(C)cc3)cc2C(=O)N([C@@H](C)CO)C[C@H]1C | 4
CCCNC(=O)N(C)C[C@H]1Oc2cc(C#Cc3cccc(F)c3)ccc2S(=O)(=O)N([C@@H](C)CO)C[C@H]1C | 3
C[C@@H]1CN([C@@H](C)CO)C(=O)c2cccc(NC(=O)c3ccc(-c4nccs4)cc3)c2O[C@@H]1CN(C)Cc1ccc(C(=O)Nc2ccccc2N)cc1 | -213
CCc1nc2sc(C)c(C)c2c(=O)n1CCO | 35*
SMILES | miR-122 inh
COC(=O)[C@@H]1Cc2c([nH]c3ccccc23)C(C)(C)N1C(=O)CCl | 32*
C[C@@H]1CN([C@H](C)CO)S(=O)(=O)c2ccc(-c3cncnc3)cc2O[C@H]1CN(C)C(=O)Cc1cccnc1 | -1
CCC(=O)N(C)C[C@H]1Oc2cc(-c3cccc(C#N)c3)ccc2S(=O)(=O)N([C@@H](C)CO)C[C@H]1C | 1
CC(=O)N(C)C[C@@H]1Oc2cc(C#C[C@@H](C)O)ccc2S(=O)(=O)N([C@@H](C)CO)C[C@@H]1C | -2
C[C@@H]1CN([C@@H](C)CO)S(=O)(=O)c2ccc(C#Cc3ccccn3)cc2O[C@@H]1CN(C)Cc1cccc(F)c1 | -6
C[C@@H]1CN([C@@H](C)CO)C(=O)c2cc(C#CC3(O)CCCC3)cnc2O[C@@H]1CN(C)C(=O)CN(C)C | 5
COCC(=O)N(C)C[C@H]1Oc2ncc(C#Cc3ccccc3OC)cc2C(=O)N([C@@H](C)CO)C[C@@H]1C | -2
CC(C)C#Cc1cnc2c(c1)C(=O)N([C@@H](C)CO)C[C@@H](C)[C@@H](CN(C)Cc1ccccn1)O2 | 7
CCC(=O)N(C)C[C@@H]1Oc2ncc(C#CC3(O)CCCC3)cc2C(=O)N([C@@H](C)CO)C[C@H]1C | -8
C[C@H](CO)N1C[C@H](C)[C@H](CN(C)Cc2ccc(F)cc2)Oc2cc(C#Cc3ccccn3)ccc2S1(=O)=O | 13
Cc1ccc(-c2cnc3c(c2)C(=O)N([C@H](C)CO)C[C@H](C)[C@@H](CN(C)C(=O)c2ccncc2)O3)cc1 | -8
CC(=O)N(C)C[C@H]1Oc2cc(C#C[C@H](C)O)ccc2S(=O)(=O)N([C@@H](C)CO)C[C@H]1C | 5
CC(=O)Oc1ccc2c(c1)C(=O)c1ccccc1CO2 | 35*
CCCNC(=O)N1C[C@@H](C)[C@H](OC)CN(C)C(=O)c2cc(NS(=O)(=O)CC)ccc2OC[C@H]1C | -2
C[C@H](CO)N1C[C@H](C)[C@H](CN(C)S(C)(=O)=O)Oc2ncc(-c3cccnc3)cc2C1=O | -7
C[C@H]1CN([C@@H](C)CO)C(=O)c2cc(C#CC3(O)CCCC3)cnc2O[C@H]1CN(C)S(=O)(=O)c1ccccc1 | -4
CC(C)CC#Cc1ccc2c(c1)O[C@H](CN(C)C(=O)c1ccccc1)[C@@H](C)CN([C@@H](C)CO)S2(=O)=O | -40
C[C@H](CO)N1C[C@H](C)[C@@H](CN(C)Cc2ccccc2C(=O)O)Oc2cc(-c3ccccc3)ccc2S1(=O)=O | -28
CCN(CC)CCNC(=O)c1ccc(NC(=O)c2cn(-c3ccc(F)cc3)nc2-c2cccc(OC)c2)cc1 | 68*
C[C@@H]1CN([C@H](C)CO)C(=O)c2cc(-c3cccnc3)cnc2O[C@@H]1CN(C)S(C)(=O)=O | -4
CO[C@@H]1CN(C)C(=O)c2ccc(NC(C)=O)cc2OC[C@@H](C)N(S(C)(=O)=O)C[C@H]1C | -4
COc1ccccc1S(=O)(=O)N(C)C[C@@H]1Oc2ncc(-c3ccc(C)cc3)cc2C(=O)N([C@H](C)CO)C[C@H]1C | 8
CN1/C(=C/C=C/c2n(C)c3cc([N+](=O)[O-])c([N+](=O)[O-])cc3[n+]2C)C(C)(C)c2ccccc21 | 38*
COc1ccc(-c2cnc3c(c2)C(=O)N([C@H](C)CO)C[C@@H](C)[C@H](CN(C)C(=O)C2CCOCC2)O3)cc1 | -1
C[C@@H]1CN([C@H](C)CO)C(=O)c2cc(/C=C/c3ccccc3)cnc2O[C@H]1CN(C)Cc1ccccc1F | -31
C[C@H](CO)N1C[C@H](C)[C@H](CN(C)Cc2ccc(C(=O)O)cc2)Oc2ncc(-c3ccc(F)cc3)cc2C1=O | -22
CC(C)C#Cc1ccc2c(c1)O[C@@H](CN(C)Cc1ccccn1)[C@H](C)CN([C@@H](C)CO)S2(=O)=O | 1
C[C@H](CO)N1C[C@H](C)[C@H](CN(C)C(=O)C2CCCCC2)Oc2cc(C#Cc3ccncc3)ccc2S1(=O)=O | -25
C/C=C/c1ccc2c(c1)O[C@H](CN(C)C(=O)CC1CC1)[C@@H](C)CN([C@H](C)CO)S2(=O)=O | -11
C[C@H](CO)N1C[C@H](C)[C@@H](CN(C)Cc2ccc(C(F)(F)F)cc2)Oc2ccc(N(C)C)cc2C1=O | -98
